# Measurements: article PMC7862700, “An all-to-all approach to the identification of sequence-specific readers for epigenetic DNA modifications on cytosine”
# Experiments:
# Test in all cases: DAPPL (digital affinity profiling via proximity ligation, sequencing); 10 mM Tris-HCl pH 7.5, 50 mM NaCl, 1 mM DTT, 4% glycerol, room temperature, 30 min; GST-TFs on glutathione beads, 16-mer random dsDNA library, 0.1% formaldehyde crosslink after washing; high values mean tight binding
# Details in all cases: protein: recombinant; tags: N-terminal GST; dsDNA, one strand shown
# ELK1 = biological target: T1, ELK1 (Homo sapiens, UniProt P19419 1-428)
# T1 sequence: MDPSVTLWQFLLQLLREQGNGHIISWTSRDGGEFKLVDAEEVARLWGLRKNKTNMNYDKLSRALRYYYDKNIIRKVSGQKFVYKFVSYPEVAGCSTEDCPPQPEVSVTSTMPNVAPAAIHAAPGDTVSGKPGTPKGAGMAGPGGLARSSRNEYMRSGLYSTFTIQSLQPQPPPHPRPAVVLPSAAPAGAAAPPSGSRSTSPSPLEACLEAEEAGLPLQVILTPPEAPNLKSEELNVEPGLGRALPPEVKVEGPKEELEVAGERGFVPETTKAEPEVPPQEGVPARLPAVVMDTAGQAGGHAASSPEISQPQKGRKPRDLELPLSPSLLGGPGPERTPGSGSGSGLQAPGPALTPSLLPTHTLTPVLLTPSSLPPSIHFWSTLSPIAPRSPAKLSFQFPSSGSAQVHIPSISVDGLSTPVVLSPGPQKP
# Procedure, shortened: (§1)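 The binding signal reported is, for every hexamer, its read frequency for a factor over its read frequency for the tag-only sample. Reads came from pools of yeast-expressed, GST-fused human transcription factors on glutathione beads, barcoded with DNA and mixed with that sample, which were incubated with 200 nmole of a random double-stranded 16-mer DNA library in Tris/NaCl/DTT/glycerol buffer at room temperature for 30 min. After washing, the pools were crosslinked with 0.1% formaldehyde, proximity-ligated with BsaI/T4 ligase for 1 h at 37 °C, PCR-amplified and sequenced on an Illumina NextSeq500.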
# GABPA = biological target: T2, GABPA (Homo sapiens, UniProt Q06546 1-454)
# T2 sequence: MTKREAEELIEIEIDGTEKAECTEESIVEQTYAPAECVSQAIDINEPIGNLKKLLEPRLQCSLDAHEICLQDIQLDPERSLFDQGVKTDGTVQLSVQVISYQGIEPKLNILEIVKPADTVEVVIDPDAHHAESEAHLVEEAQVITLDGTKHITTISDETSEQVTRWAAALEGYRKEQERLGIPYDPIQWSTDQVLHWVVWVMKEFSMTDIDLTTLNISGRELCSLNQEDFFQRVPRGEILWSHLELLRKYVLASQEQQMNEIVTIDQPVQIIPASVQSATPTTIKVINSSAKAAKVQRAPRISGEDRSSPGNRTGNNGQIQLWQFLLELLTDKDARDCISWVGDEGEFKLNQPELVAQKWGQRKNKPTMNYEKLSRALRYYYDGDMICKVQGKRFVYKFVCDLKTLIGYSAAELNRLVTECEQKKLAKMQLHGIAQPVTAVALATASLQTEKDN
# Procedure, shortened: as §1
# ERG = biological target: T3, ERG (Homo sapiens, UniProt P11308 1-479)
# T3 sequence: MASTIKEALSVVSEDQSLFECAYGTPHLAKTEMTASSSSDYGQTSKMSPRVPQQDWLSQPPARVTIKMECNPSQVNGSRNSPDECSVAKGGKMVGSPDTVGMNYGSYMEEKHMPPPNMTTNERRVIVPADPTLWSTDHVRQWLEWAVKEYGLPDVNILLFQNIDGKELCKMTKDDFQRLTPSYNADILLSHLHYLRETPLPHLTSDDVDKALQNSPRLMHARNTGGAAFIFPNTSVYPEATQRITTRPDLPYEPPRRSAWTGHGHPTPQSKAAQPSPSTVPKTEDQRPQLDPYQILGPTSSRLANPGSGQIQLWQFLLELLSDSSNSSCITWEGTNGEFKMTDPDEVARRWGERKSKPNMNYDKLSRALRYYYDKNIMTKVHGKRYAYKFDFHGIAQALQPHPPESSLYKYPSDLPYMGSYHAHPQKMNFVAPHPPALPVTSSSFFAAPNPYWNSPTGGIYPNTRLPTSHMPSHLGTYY
# Procedure, shortened: as §1
# ELF1 = ELF1 (Homo sapiens, UniProt P32519 1-619)
# Procedure, shortened: as §1
# SPIB = SPIB (Homo sapiens, UniProt Q01892 1-262)
# Procedure, shortened: as §1
# ELK3 = biological target: T4, ELK3 (Homo sapiens, UniProt P41970 1-407)
# T4 sequence: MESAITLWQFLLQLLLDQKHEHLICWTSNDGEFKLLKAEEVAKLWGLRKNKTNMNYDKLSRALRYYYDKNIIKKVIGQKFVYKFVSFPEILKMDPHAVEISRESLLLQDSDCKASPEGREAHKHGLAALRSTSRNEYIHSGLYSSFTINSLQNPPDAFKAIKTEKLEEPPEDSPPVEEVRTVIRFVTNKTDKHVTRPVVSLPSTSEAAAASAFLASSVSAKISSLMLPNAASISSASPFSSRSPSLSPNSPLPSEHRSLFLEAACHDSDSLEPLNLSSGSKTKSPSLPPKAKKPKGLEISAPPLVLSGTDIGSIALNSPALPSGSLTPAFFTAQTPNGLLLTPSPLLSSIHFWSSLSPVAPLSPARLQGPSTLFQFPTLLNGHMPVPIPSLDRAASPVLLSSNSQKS
# Procedure, shortened: as §1
# ELF4 = ELF4 (Homo sapiens, UniProt Q99607 1-663)
# Procedure, shortened: as §1
# ELK4 = biological target: T5, ELK4 (Homo sapiens, UniProt P28324-2 1-405)
# T5 sequence: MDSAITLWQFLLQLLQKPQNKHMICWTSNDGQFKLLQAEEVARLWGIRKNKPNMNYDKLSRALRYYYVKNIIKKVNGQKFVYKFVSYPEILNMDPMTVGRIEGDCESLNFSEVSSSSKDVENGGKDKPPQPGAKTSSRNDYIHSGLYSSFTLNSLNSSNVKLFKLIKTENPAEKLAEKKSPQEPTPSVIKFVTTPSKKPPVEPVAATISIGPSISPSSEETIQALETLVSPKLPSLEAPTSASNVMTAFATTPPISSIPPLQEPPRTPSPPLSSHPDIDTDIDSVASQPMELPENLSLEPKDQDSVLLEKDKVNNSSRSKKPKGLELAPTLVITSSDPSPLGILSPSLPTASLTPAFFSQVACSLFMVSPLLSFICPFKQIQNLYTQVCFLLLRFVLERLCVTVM
# Procedure, shortened: as §1
# ELF3 = biological target: T6, ELF3 (Homo sapiens, UniProt P78545 1-371)
# T6 sequence: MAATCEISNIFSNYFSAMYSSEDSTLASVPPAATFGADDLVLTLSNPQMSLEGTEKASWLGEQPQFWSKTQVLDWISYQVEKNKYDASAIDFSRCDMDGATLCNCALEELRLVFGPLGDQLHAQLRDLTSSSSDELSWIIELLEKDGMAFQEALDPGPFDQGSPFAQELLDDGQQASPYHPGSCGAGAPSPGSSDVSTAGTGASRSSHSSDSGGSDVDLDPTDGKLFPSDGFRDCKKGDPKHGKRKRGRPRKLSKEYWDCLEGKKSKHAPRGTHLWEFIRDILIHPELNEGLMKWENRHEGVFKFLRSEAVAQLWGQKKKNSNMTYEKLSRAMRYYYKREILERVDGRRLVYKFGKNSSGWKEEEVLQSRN
# Procedure, shortened: as §1
# ETV1 = ETV1 (Homo sapiens, UniProt P50549 1-477)
# Procedure, shortened: as §1
# ETV3L = biological target: T7, ETV3L (Homo sapiens, UniProt Q6ZN32 1-361)
# T7 sequence: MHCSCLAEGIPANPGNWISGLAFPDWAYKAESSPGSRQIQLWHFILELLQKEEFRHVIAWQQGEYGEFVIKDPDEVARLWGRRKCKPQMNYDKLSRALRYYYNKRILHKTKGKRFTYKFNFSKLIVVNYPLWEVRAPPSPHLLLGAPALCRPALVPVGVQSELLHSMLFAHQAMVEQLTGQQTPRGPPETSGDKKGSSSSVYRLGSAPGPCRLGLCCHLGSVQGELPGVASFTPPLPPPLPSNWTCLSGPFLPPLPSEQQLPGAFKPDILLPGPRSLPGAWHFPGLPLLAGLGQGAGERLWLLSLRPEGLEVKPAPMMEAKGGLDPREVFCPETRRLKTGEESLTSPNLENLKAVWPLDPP
# Procedure, shortened: as §1
# ETS2 = biological target: T8, ETS2 (Homo sapiens, UniProt P15036 1-469)
# T8 sequence: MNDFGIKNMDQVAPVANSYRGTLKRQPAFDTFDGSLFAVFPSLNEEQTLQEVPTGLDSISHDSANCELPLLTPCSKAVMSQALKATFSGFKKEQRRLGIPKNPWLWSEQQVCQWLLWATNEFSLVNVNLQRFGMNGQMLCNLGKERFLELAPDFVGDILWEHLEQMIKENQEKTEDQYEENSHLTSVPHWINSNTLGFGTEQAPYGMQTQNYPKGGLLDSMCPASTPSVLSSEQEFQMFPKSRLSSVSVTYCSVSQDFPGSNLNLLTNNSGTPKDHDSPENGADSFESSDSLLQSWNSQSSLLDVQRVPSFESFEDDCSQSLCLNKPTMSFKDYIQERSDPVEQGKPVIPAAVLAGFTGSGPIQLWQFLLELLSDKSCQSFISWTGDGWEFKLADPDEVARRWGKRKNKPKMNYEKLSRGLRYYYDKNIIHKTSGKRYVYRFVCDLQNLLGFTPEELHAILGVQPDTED
# Procedure, shortened: as §1
# SPDEF = biological target: T9, SPDEF (Homo sapiens, UniProt O95238 1-335)
# T9 sequence: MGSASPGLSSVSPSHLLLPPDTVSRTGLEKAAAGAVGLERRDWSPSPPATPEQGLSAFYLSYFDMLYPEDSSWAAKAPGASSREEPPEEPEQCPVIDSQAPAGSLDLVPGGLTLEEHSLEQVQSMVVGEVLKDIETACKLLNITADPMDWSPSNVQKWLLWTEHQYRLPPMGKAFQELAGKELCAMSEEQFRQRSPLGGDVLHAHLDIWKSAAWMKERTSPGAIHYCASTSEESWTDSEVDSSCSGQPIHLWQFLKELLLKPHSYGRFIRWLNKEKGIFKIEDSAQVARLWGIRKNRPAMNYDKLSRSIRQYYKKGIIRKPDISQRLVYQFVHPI
# Procedure, shortened: as §1
# ETV7 = biological target: T10, ETV7 (Homo sapiens, UniProt Q9Y603 1-341)
# T10 sequence: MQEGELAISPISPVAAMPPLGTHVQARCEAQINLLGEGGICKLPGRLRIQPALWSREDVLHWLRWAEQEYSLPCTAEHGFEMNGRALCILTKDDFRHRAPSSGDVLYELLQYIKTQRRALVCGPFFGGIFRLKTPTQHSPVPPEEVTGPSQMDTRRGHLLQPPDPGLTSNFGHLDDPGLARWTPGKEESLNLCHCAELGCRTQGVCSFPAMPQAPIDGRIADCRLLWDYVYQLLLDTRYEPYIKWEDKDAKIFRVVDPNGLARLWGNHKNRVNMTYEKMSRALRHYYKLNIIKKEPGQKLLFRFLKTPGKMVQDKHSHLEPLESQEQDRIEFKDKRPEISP
# Procedure, shortened: as §1
# ETV3 = biological target: T11, ETV3 (Homo sapiens, UniProt P41162-2 1-143)
# T11 sequence: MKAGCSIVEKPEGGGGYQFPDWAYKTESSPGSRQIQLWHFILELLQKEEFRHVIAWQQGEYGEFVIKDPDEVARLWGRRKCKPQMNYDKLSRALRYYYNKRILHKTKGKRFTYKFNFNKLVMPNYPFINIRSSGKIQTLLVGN
# Procedure, shortened: as §1
# ETV6 = ETV6 (Homo sapiens, UniProt P41212 1-452)
# Procedure, shortened: as §1
# ELF4, sequence (Q99607 whole entry): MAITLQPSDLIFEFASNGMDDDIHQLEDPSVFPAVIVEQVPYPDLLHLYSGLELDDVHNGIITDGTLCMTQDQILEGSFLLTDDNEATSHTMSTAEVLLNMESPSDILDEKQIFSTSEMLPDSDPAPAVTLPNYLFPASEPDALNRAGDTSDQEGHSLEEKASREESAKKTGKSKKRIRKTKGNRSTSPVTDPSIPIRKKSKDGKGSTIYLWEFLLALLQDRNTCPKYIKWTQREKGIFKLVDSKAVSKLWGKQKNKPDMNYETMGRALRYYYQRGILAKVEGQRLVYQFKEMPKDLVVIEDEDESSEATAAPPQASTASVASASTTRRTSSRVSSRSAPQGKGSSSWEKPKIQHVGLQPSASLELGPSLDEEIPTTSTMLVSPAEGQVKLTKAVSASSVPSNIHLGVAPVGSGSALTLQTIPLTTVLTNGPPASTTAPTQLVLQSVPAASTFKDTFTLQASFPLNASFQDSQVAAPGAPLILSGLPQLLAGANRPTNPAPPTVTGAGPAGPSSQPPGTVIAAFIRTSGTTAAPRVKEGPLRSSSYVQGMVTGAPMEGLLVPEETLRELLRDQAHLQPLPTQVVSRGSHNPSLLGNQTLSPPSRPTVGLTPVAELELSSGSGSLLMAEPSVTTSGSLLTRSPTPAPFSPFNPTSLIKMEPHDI
# SPIB, sequence (Q01892 whole entry): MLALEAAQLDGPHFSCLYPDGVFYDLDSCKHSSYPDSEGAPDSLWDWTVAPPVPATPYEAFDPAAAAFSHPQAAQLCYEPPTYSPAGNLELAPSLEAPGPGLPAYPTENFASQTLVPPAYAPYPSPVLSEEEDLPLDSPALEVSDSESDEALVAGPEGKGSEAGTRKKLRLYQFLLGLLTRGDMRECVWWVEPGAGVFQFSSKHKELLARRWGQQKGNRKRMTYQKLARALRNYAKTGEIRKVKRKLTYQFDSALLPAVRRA
# ELF1, sequence (P32519 whole entry): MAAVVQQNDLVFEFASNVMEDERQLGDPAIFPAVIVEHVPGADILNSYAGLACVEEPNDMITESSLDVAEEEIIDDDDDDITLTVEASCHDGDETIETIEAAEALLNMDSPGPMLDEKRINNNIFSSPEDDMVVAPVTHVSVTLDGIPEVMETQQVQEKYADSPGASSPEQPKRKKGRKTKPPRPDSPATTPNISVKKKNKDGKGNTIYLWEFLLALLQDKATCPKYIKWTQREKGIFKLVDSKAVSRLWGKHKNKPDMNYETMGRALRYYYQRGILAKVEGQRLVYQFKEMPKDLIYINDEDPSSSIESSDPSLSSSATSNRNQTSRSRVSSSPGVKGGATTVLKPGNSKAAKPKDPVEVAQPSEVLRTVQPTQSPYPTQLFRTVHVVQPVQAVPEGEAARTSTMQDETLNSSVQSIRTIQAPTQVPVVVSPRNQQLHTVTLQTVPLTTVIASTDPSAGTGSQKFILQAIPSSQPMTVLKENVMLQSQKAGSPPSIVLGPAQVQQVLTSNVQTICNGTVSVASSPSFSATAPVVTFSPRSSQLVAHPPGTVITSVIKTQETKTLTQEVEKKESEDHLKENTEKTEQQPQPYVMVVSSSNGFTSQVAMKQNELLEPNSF
# ETV6, sequence (P41212 whole entry): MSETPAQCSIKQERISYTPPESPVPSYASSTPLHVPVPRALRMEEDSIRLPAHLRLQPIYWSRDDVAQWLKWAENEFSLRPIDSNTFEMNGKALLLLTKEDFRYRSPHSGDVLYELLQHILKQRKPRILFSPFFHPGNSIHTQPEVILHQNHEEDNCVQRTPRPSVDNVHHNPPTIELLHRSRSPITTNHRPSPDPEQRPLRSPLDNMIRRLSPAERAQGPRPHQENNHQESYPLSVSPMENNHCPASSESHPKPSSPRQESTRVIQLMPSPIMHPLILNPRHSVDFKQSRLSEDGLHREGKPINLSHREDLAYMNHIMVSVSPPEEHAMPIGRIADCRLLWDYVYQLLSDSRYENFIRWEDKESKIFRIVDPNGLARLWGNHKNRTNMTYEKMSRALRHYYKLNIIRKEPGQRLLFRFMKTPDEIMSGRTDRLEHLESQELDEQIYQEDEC
# ETV1, sequence (P50549 whole entry): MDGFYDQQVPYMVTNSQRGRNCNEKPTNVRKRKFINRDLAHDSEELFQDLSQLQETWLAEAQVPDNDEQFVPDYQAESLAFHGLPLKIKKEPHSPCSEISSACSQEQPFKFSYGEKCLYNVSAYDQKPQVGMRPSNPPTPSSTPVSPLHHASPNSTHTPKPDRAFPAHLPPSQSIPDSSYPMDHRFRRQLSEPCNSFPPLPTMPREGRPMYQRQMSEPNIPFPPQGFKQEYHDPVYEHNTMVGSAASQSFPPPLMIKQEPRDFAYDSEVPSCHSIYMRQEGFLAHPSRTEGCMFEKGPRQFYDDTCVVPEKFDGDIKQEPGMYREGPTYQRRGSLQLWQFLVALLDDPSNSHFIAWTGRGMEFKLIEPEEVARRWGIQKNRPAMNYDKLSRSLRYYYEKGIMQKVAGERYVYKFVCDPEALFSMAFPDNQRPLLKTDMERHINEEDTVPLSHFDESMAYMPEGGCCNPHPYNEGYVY
sequence,measurement,setting,value
CGCGAT,binding signal,ELK1,"1.07 fold enrichment (6-mer frequency, TF over GST control)"
same,binding signal,GABPA,"1.09 fold enrichment (6-mer frequency, TF over GST control)"
same,binding signal,ERG,"1.09 fold enrichment (6-mer frequency, TF over GST control)"
same,binding signal,ELF1,"1.06 fold enrichment (6-mer frequency, TF over GST control)"
same,binding signal,SPIB,"1.03 fold enrichment (6-mer frequency, TF over GST control)"
same,binding signal,ELK3,"1.07 fold enrichment (6-mer frequency, TF over GST control)"
same,binding signal,ELF4,"1.07 fold enrichment (6-mer frequency, TF over GST control)"
same,binding signal,ELK4,"1.22 fold enrichment (6-mer frequency, TF over GST control)"
same,binding signal,ELF3,"1.15 fold enrichment (6-mer frequency, TF over GST control)"
same,binding signal,ETV1,"1.08 fold enrichment (6-mer frequency, TF over GST control)"
same,binding signal,ETV3L,"1.06 fold enrichment (6-mer frequency, TF over GST control)"
same,binding signal,ETS2,"1.07 fold enrichment (6-mer frequency, TF over GST control)"
same,binding signal,SPDEF,"1.05 fold enrichment (6-mer frequency, TF over GST control)"
same,binding signal,ETV7,"1.05 fold enrichment (6-mer frequency, TF over GST control)"
same,binding signal,ETV3,"1.08 fold enrichment (6-mer frequency, TF over GST control)"
same,binding signal,ETV6,"1.05 fold enrichment (6-mer frequency, TF over GST control)"
